Shown is part of a subset that was picked to be rich in hits.
HT1080NT lethal: qHTS for induction of synthetic lethality in tumor cells producing 2HG: qHTS for the HT-1080-NT fibrosarcoma cell line; HT-1080-NT fibrosarcoma viability, CellTiter-Glo ATP luminescence, 48 h; Potency, µM (titrated, usually from 46.1 µM), for the others: at the top dose activity, negative = less viability, most hits filed as cytotoxic; 360,000 compounds, 1.6% hits; AID 686970, 2013;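 note: NT is the 2HG producing partner of a matched IDH1 knockdown line; potency is the fitted concentration of half-maximal effect; 0% = DMSO-treated cells and -100% = media-only wells without cells; nearly all actives have a fitted effect of over 55% in size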
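Viability of the 2HG-overproducing fibrosarcoma line after 48 hours of compound exposure at 37 degrees C was determined by luminescence with CellTiter-Glo, and concentration-effect curves were then fitted and categorized.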
HT1080 IDH1KD tx: qHTS for induction of synthetic lethality in tumor cells producing 2HG: qHTS for the HT-1080-IDH1KD cell line | HT-1080 IDH1 knockdown viability, ATP luminescence, 48 h | Potency, µM (highest dose often 46.1 µM), inactives show top-dose activity, negative = toxicity, most hits filed as cytotoxic | 360,000 compounds, 2% hits;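 note: potency is the fitted concentration of half-maximal effect; 0% = DMSO wells and -100% = cell-free medium wells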
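Knockdown cells (IDH1KD HT-1080) received compounds 2 h after plating at 750 cells/well and were kept 48 h at 37 °C in 5% FBS RPMI. A CellTiter-Glo luminescence read gave % activity for curve fitting.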
DT40 TDP1 no CPT: qHTS for Inhibitors of human tyrosyl-DNA phosphodiesterase 1 (TDP1): qHTS in cells in absence of CPT; DT40 Tdp1-/- hTDP1 cells, no CPT, ATP luminescence, 48 h; Potency, µM (titrated, usually from 46.2 µM), for the others: top-dose activity change, negative = growth inhibition, usual class: inhibitors; 420,000 compounds, 15% hits; AID 686978, 2013; note: potency is the fitted concentration of half-maximal effect; nearly all actives have a fitted effect of over 55% in size
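Seeded 400 DT40-hTDP1 cells/well (vehicle DMSO, no 20 nM CPT); pinned compounds; ≥48 hr at 37 °C; CellTiter-Glo luminescence as viability measure.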
TDP1 cell CPT: qHTS for Inhibitors of human tyrosyl-DNA phosphodiesterase 1 (TDP1): qHTS in cells in presence of CPT; chicken DT40 Tdp1-/-;hTDP1 cells + 20 nM CPT, ATP luminescence, 48 h; Potency, µM (titrated, usually from 46.2 µM), without a hit: at the top dose activity change, negative = growth inhibition, most hits filed as inhibitors; 420,000 compounds, 12% hits; AID 686979, 2013; note: potency is the fitted concentration of half-maximal effect; nearly all actives have a fitted effect of over 55% in size
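Chicken DT40 Tdp1-/- cells stably complemented with human TDP1 were seeded at 400 cells/well in medium containing 20 nM camptothecin, exposed to pin-transferred compounds, and grown at 37 °C for at least 48 hr. Viability was read as ATP luminescence.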
IL-1B inflam inh: qHTS for Inhibitors of Inflammasome Signaling: IL-1-beta AlphaLISA Primary Screen. THP-1 LPS/ATP IL-1B secretion, AlphaLISA, 16 h; stronger effect = lower value. activity change, % at 57.5 µM. 360,000 compounds, 4.7% hits; in the data active = activity change below about -50%; inconclusive = mostly about -30% to -49%
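THP-1 cells pretreated 1 hr with compounds (up to 57.5 uM final), then stimulated with LPS (250 ng/mL final) plus ATP (1.25 mM final); secreted IL-1B measured by AlphaLISA after 16 hr, decreased signal indicating inhibition.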
12-LOX inh: Primary qHTS assay for inhibitors of human arachidonate 12S-lipoxygenase (ALOX12): Round 2; Polyunsaturated fatty acid lipoxygenase ALOX12 (Homo sapiens), P18054; purified 12hLO, xylenol orange hydroperoxide absorbance; Potency, µM (doses to about 108 µM), inactives show top-dose activity change, negative = inhibition, hits mostly inhibitors; 580,000 compounds, 1.1% hits; AID 1671190, 2021; note: potency is the fitted concentration of half-maximal effect
Target sequence (P18054 whole entry, looked up): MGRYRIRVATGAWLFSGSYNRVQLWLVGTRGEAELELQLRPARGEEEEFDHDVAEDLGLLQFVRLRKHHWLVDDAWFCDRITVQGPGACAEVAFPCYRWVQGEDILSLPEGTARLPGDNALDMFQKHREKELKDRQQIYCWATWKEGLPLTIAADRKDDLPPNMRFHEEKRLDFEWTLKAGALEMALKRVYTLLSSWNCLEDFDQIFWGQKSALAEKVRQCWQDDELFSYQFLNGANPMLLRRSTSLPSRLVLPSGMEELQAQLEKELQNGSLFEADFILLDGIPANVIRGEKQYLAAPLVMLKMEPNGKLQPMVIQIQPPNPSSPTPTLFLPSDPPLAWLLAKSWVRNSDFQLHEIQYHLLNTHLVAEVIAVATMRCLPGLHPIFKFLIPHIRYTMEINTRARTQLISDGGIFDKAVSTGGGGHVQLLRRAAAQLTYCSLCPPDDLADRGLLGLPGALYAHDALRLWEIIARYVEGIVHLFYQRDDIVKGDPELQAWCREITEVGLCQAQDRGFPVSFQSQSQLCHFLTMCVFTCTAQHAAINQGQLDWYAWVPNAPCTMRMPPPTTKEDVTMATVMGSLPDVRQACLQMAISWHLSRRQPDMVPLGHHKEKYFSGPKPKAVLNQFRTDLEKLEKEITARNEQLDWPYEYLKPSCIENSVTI
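Purified human 12hLO at 150 nM in 25 mM Hepes, 0.01% Triton X-100, pH 7.0, preincubated 15 min at room temperature with compound. Reaction started with 40 uM arachidonic acid, 30 min at room temperature. Hydroperoxide measured by Fe-xylenol orange, 573/405 nm absorbance ratio.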
Starred values were filed as active, the others as inactive; ? = inconclusive; . = no result given; [ ] = remark or other dose. Unless noted, calls come from the whole dose curve; as a rule, active = well fitted curve in the direction sought with a large enough effect; inconclusive = small, poorly fitted or top-dose-only effect, or another doubt; inactive = no such curve, though single readings can be large; an effect the other way counts as inactive or inconclusive. Unless noted, % is set by controls: 0 for no effect and ±100 for the full control effect.

SMILES	HT1080NT lethal	HT1080 IDH1KD tx	DT40 TDP1 no CPT	TDP1 cell CPT	IL-1B inflam inh	12-LOX inh
O=C(c1cc(-c2ccc(Br)cc2)n[nH]1)N1CCN(S(=O)(=O)c2ccc(Br)cc2)CC1	.	.	16µM*	15µM*	.	-13%
COc1ccc2c(C=O)c[nH]c2c1	0%	9%	-26%	10%	33	-10%
COc1cccc(Oc2c(C)oc3cc(OCC(N)=O)ccc3c2=O)c1	.	.	.	.	.	-1%
COc1ccc(OC)c(S(=O)(=O)NCC(c2cccs2)N2CCc3ccccc3C2)c1 (stereo unspecified)	-11%	-12%	?	16µM*	3	-11%
O=C(/C=C/c1ccccc1)N1CCN(CCN2C(=O)c3cccc4cccc(c34)C2=O)CC1	-4%	6%	7.3µM*	7.3µM*	-25	-17%
Cc1cccc(-c2nc(CN3CCCC(C(=O)NC4CCC(C)CC4)C3)c(C)o2)c1 (stereo unspecified)	-26%	-25%	18µM*	?	1	?
CCOC(=O)C1CCN(C(=O)Nc2ccc3nc(-c4ccco4)c(-c4ccco4)nc3c2)CC1	-3%	-3%	18µM*	?	-11	.
Cc1ccc(C)c(S(=O)(=O)c2nnn3c2nc(NC2CCCCC2)c2sccc23)c1	.	.	?	?	.	-23%
CC(=O)c1cccc(NC(=O)Cc2csc(-n3nc(C)c(Cc4ccccc4)c3C)n2)c1	.	.	.	.	.	-10%
CCOC(=O)C1CCN([C@H]2CS(=O)(=O)C[C@@H]2S(=O)(=O)c2ccc(OC)cc2)CC1	.	.	.	.	.	-25%
COc1ccc(C2(C(=O)NC3CCCc4c3[nH]c3ccccc43)CCOCC2)cc1 (stereo unspecified)	.	.	.	.	.	35µM*
COc1ccc(Cl)cc1NC(=O)CN(C)CC(=O)Nc1ccc(S(N)(=O)=O)cc1	-10%	-9%	-10%	-3%	-18	8%
CCC1CN(C(=O)N2CCC(C(=O)NCc3cccs3)CC2)c2ccccc2O1 (stereo unspecified)	.	.	21µM*	21µM*	.	-7%
O=C1OC(c2ccco2)=N/C1=C\c1ccc(-c2cccc(C(F)(F)F)c2)o1	-1%	-3%	23µM*	?	0	?
COc1ccc(OC)c(C(=O)CC2(O)C(=O)N(Cc3ccccc3C)c3ccccc32)c1 (stereo unspecified)	.	.	5.8µM*	16µM*	.	-16%
CCN(C[C@H]1N[C@@](Cc2ccccc2)(C(=O)OC)[C@H]2C(=O)N(Cc3ccccc3)C(=O)[C@@H]12)C(=O)c1ccc(F)cc1	5%	3%	?	16µM*	-17	-13%
Cc1ccc(CNC(=O)Nc2cc(C(=O)NCc3ccc(C(C)C)cc3)ccc2N2CCCC2)cc1	.	.	?	?	.	5%
NC(=O)c1cccc(CN2CCC3(C2)CN(C(=O)C2CCCC2)c2ccccc2CO3)c1 (stereo unspecified)	.	.	.	.	.	5%[6.33 µM]
CC(C)CC(N)c1csc(NC(=O)NCCc2ccccc2)n1 (stereo unspecified)	?	?	?	?	.	12%
COC(=O)[C@]1(Cc2ccccc2)N[C@H](CN(C)C(=O)c2ccc(C)cc2)[C@@H]2C(=O)N(Cc3ccccc3)C(=O)[C@@H]21	5%	0%	18µM*	?	-2	8%
CCCNC(=O)c1ccc2c(c1)NC(=O)CS2	.	.	.	.	.	-58%
COCCN1C(=O)c2ccccc2C(C(=O)Nc2nc3ccccc3[nH]2)C12CCCCC2 (stereo unspecified)	.	.	.	.	.	5%
COc1ccc(CC(=O)OC(C)C(=O)c2ccc(C)cc2)cc1Br (stereo unspecified)	.	.	.	.	.	-3%
COc1ccccc1-c1ccc(SCc2ccc(C)cc2)nn1	-3%	-3%	15µM*	?	-18	7%
CCC(C(=O)NCc1ccc(C)o1)n1nc(C)c2c(C)n(-c3ccccc3)nc2c1=O (stereo unspecified)	-3%	-6%	-10%	-13%	-7	28%
SMILES	HT1080NT lethal	HT1080 IDH1KD tx	DT40 TDP1 no CPT	TDP1 cell CPT	IL-1B inflam inh	12-LOX inh
CC(NC(=O)c1cc2ccccc2oc1=O)c1ccc(C(F)(F)F)cc1 (stereo unspecified)	.	.	.	.	.	-30%
COc1ccc(C(=O)NCC(C)O)cc1 (stereo unspecified)	.	.	.	.	.	-17%
CCOc1ccc(NC(=O)CSc2oc(-c3ccco3)nc2S(=O)(=O)c2ccccc2)cc1	.	.	?	?	.	-25%
CCOC(=O)c1cc(-c2ccccc2)n(CCCC(=O)Nc2cccc(C)c2)c1C	.	.	16µM*	16µM*	.	-30%
Cc1ccc(C)c(OCC(O)Cn2nc(-c3ccco3)oc2=O)c1C (stereo unspecified)	.	.	.	.	.	1%
O=C(c1cccc([N+](=O)[O-])c1)N1CCN(c2ccc(Cl)cc2)CC1	10%	10%	15µM*	21µM*	-1	-22%
Cc1ccc(C(C[N+](=O)[O-])n2nc(C)cc2C)cc1 (stereo unspecified)	4%	1%	2.6µM*	2.1µM*	-1	0%
CCCNC(=O)C1COC2(CCN(C(=O)C3CCC3)CC2)N1C(=O)c1ccc(OC)cc1 (stereo unspecified)	.	.	.	.	.	39%
COc1ccccc1CNC(=O)CCC[C@H]1NC[C@@H]2C[C@H]1CN(Cc1ccccc1)C2	.	.	.	.	.	10µM*
COc1ccccc1OCCCCCNCCO	-14%	20%[9.24 µM]	-9%	-14%	-2	4%
Cc1ccc(-n2ncc(C(=O)NCCN3CCOCC3)c2C2CCN(C(=O)OC(C)(C)C)CC2)c(C)c1	.	.	?	0%	.	-17%

Screens as filed in PubChem.
